Reference: ChEMBL document CHEMBL4513216, “Probing the Open Global Health Chemical Diversity Library for Multistage-Active Starting Points for Next-Generation Antimalarials” (ACS Infect Dis, 2020)
Out of some 69,000 compounds screened, about 8,600 (12%) showed an effect of 50% or more. Shown is part of a subset that was picked to be rich in strong results.

test system: Plasmodium berghei; test: Screen against P. berghei liver stage (PbLuc), transformed with Luciferase, at 10uM; format: functional, HepG2; conditions: tested at 10 uM

In order of falling INHIBITION:
1. Cc1ccccc1-n1cc(-c2ccnc(NC(CO)C(C)C)n2)cn1 (stereo not given)  95.7%
2. COC[C@H]1CCCN1c1nccc(-c2cnn(-c3ccccc3C)c2)n1  78.5%
3. Cc1ccccc1-n1cc(-c2ccnc(N[C@H](CO)C(C)C)n2)cn1  68.2%
4. O=C(NCc1ccc(F)cc1)NCC(O)(c1ccco1)C1CC1 (stereo not given)  66.9%
5. CN(C)[C@H]1CCCCN(C(=O)COCc2nc3cc(F)ccc3[nH]2)C1  51.3%
6. COCCOCC1(CNC(=O)c2ccc(OC)cc2)C[C@@H](O)[C@@H](O)C1 (stereo not given in full)  50.6%
7. CN1CC[C@H]2CN(C(=O)COCc3nc4cc(F)ccc4[nH]3)C[C@H]21  47.3%
8. Cc1cccc(Oc2ccccc2CNC(=O)C2CCC(=O)NC2)c1 (stereo not given)  37.9%
9. CN1C[C@@H]2CC[C@H]1CN(C(=O)COCc1nc3ccc(F)cc3[nH]1)C2  35.1%
10. Cc1cnn(CC2CCCN2C(=O)c2cccc3[nH]ncc23)c1 (stereo not given)  24.5%
11. Cc1nc(C)n(CC2CN(Cc3cscn3)CCO2)n1 (stereo not given)  21.935%
12. CN(C)Cc1nn(C)c2c1CCN(C(=O)c1cccnc1)C2  17.4%
13. COCCOCC1(CNCc2cccc(OC)c2)C[C@@H](O)[C@@H](O)C1 (stereo not given in full)  12.4%
14. CC(=O)N1CCC(c2cccc(NC3CCOCC3)n2)CC1  11.8%
15. O=C(NCC(O)(c1ccco1)C1CC1)c1ccccc1F (stereo not given)  9.79%
16. Cc1ccccc1-n1cc(-c2ccnc(N[C@@H](CO)C(C)C)n2)cn1  8.7%
17. Fc1ccc(N2CCOC(Cc3cccnc3)C2)cc1 (stereo not given)  7.52%
18. COc1cccc(-n2cc(-c3ccnc(N[C@H](CO)C(C)C)n3)cn2)c1  5.8%
19. Cc1ccccc1-n1cc(-c2ccnc(N3CCCC(O)C3)n2)cn1 (stereo not given)  3.06%
20. c1cc(CN2CC[C@H]3CO[C@H](CN4CCOCC4)[C@H]3C2)cs1  2.59%
21. COCCOCC1(CNCc2ccc(OC)cc2)C[C@@H](O)[C@@H](O)C1 (stereo not given in full)  -1.12%
22. Cc1nnc(N2CCOC(C)(C(=O)N(C)C)C2)c2ccccc12 (stereo not given)  -9.51%
23. Cc1nccc(N[C@H]2CN(CC(C)(C)N3CCOCC3)C[C@@H]2C2CC2)n1  -10.6%
24. O=C(NCc1ccc(F)cc1)NCC(O)(c1cccs1)C1CC1 (stereo not given)  -11.8%
25. CC(=O)NCCc1ccc(S(=O)(=O)Nc2cc(F)ccc2C)s1  -12.2%
26. Cc1ccc(Br)cc1C(=O)Nc1cc(C(N)=O)n(C)c1  -20.2%
27. Cc1ccccc1-n1cc(-c2ccnc(N3CCCC(CN)C3)n2)cn1 (stereo not given)  -29.6%
28. COc1cccc(-n2cc(-c3ccnc(NC(CO)C(C)C)n3)cn2)c1 (stereo not given)  -40.6%
29. Cc1cc(CN2CCN(C(=O)NCc3cccs3)CC2)no1  -43.5%
30. COc1cccc(-n2cc(-c3ccnc(N[C@@H](CO)C(C)C)n3)cn2)c1  -95.7%
